From the supplement of paper PMC10338343
± gives the standard deviation.

The sequences below were run on MILI (PIWIL2) piRISC loaded with L1MC piRNA (26 nt) (assay: pre-steady-state target cleavage rate (min^-1); guide: L1MC piRNA 5'p-UAACUAAAUACUAUGCAAGCUGUAGG; MIWI and MILI are mouse PIWI proteins and EfPiwi is from a freshwater sponge; tags in brackets are library labels; higher = faster piRNA-guided slicing of the target). Conditions: auxiliary factor: 500 nM mouse GTSF1.
Protocol: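 Cleave-'n-Seq: a library of target RNAs (target site embedded in constant flanks, ACAGCATTCCGCGTTAGTGATATCCG... 5' flank; DNA-blocked outside the site) at 0.1 nM was incubated with 1 nM active mouse MILI or MIWI piRISC (synthetic 5'-monophosphorylated piRNA guide) with or without 500 nM mouse GTSF1 at 33 °C for 1 min to 16 h. Uncleaved targets were sequenced and normalised to non-target controls, and the pooled three trials were fitted to a burst-and-steady-state model to give the pre-steady-state cleavage rate (min^-1; k3 is constrained to at most 1e-4). Sequence is the target site only; target names encode pairing extent (gX:gY) and contiguous / 1-mismatch / 2-mismatch / bulge geometry. Fits with R² ≤ 0 are excluded.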

Sequence | pre-steady-state target cleavage rate
UCCUGGAUGUGCUUGCAUAGUAUUUAAGUUA | 0.158 ± 0.018
UCCUGGAUGUCGAAGCAUAGUAUCUUAGUUA | 0.0223 ± 0.0048
UCCUGGAACAGCAUGCAUAGUAUUUAGUAA | 0.214 ± 0.019
UCCUGGUUCAGCAUGCAUAGUAUUUAGUUA | 0.199 ± 0.026
UCCUGGAUGUCGUGUGCAUAGUAUUUAGUUA | 0.102 ± 0.015
UCCUGGAUGUCGAUGCAUAGUAAUUAGUAA | 0.0439 ± 0.013
UCCUGGAUGUGCUUCCUUAGUAUUUAGUUA | 0.0394 ± 0.0077
UCCUGGAUCACCUUGCAUAGUAUUUAGAUA | 0.111 ± 0.025
UCCUGCUACAGGUUGCAUAGUAUUUUGUUA | 0.165 ± 0.028
UCCUGGAACAGCUUGGAUAGUAUUUAGAUA | 0.137 ± 0.024
UCCUGGAUGGGCUUGCAUAGUAUUUAGUUA | 0.17 ± 0.021
UCCUGCUACACCUUGCAAAGUAUUUAGUUA | 0.106 ± 0.0086
UCCUCCUACAGGAAGCAUAGUAUUUACAAA | 0.0698 ± 0.014
UCCUGGUACAGCUUGCAUAGUUAUUAGUUA | 0.0387 ± 0.015
UCCUGCAACAGCUUGCAUAGUUUUUAGUUA | 0.0613 ± 0.0099
UCCUGCUUGAGCUUGCAUAGUAUUUAGAAA | 0.148 ± 0.027
UCCUGGAUCAGCUUGCAUAGUAUUUAGUUUA | 0.358 ± 0.025
UCCUGCUAGAGCUUGCAUAGUAUUUAGAAA | 0.205 ± 0.042
UCCUGCUACAGGUUGCAUAGAAUUUAGUUA | 0.0387 ± 0.0083
UCCUCCAUACAGCUUGCAUAGUAUUUAGUUA | 0.171 ± 0.021
UCCUGGAACAGCUUGGAUAGUAUUUAGUUA | 0.27 ± 0.013
UCCUGGAUGUGACUUGCAUAGUAUUUAGUUA | 0.114 ± 0.019
UCCUCCUUGUGCUUGCAUAGUAUUUACAAA | 0.0181 ± 0.0068
UCCUGGUACAGCUUGCUAAGUAUUUAGAAA | 0.0132 ± 0.0056

Same assay, conditions: auxiliary factor: none (no GTSF1)

Sequence | pre-steady-state target cleavage rate
UCCUGGAUGUGCUUGCAUAGUAUUUAAGUUA | 0.00961 ± 0.0032
UCCUGGAUGUCGAAGCAUAGUAUCUUAGUUA | 0.00455 ± 0.0025
UCCUGGAACAGCAUGCAUAGUAUUUAGUAA | 0.00404 ± 0.0034
UCCUGGUUCAGCAUGCAUAGUAUUUAGUUA | 0.0092 ± 0.0032
UCCUGGAUGUCGUGUGCAUAGUAUUUAGUUA | 0.00602 ± 0.0035
UCCUGGAUGUGCUUCCUUAGUAUUUAGUUA | 0.00557 ± 0.0022
UCCUGCUACAGGUUGCAUAGUAUUUUGUUA | 0.00477 ± 0.0031
UCCUGGAUGUCGAACGUAUGCUAUUUAGUUA | < 0.0001
UCCUGGAUGGGCUUGCAUAGUAUUUAGUUA | 0.0171 ± 0.0035
UCCUGCUACACCUUGCAAAGUAUUUAGUUA | 0.00675 ± 0.0025
UCCUGGUACAGCUUGCAUAGUUAUUAGUUA | 0.00509 ± 0.0027
UCCUGCAACAGCUUGCAUAGUUUUUAGUUA | 0.00354 ± 0.0029
UCCUGGAUCAGCUUGCAUAGUAUUUAGUUUA | 0.00718 ± 0.0026
UCCUCCAUACAGCUUGCAUAGUAUUUAGUUA | 0.00652 ± 0.002
UCCUGGAACAGCUUGGAUAGUAUUUAGUUA | 0.0119 ± 0.0026
UCCUGGAUGUGACUUGCAUAGUAUUUAGUUA | 0.00737 ± 0.0028
